Screening results: PubChem, National Center for Advancing Translational Sciences (NCATS)
HT1080NT lethal = kills 2HG-producing HT-1080-NT fibrosarcoma cells. HT-1080-NT fibrosarcoma viability, CellTiter-Glo ATP luminescence, 48 h. Potency, µM (highest dose often 46.1 µM), for inactives: at the top dose activity, negative = less viability, actives largely listed as cytotoxic. actives 1.6% (n = 360,000). AID 686970;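 also: NT is the 2HG producing partner of a matched IDH1 knockdown line; potency is read from the fitted curve at half-maximal effect; 0% = DMSO-treated cells and -100% = media-only wells without cells; nearly all actives have a fitted effect of over 55% in size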
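Fibrosarcoma NT cells, 750 per well in 5% FBS RPMI, were exposed to compound for 48 hours. Viability: CellTiter-Glo luminescence.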
HT1080 IDH1KD tx = HT-1080 IDH1 knockdown cell toxicity (counter line); HT-1080 IDH1 knockdown viability, ATP luminescence, 48 h; Potency, µM (highest dose often 46.1 µM), for the others: top-dose activity, negative = toxicity, actives largely listed as cytotoxic; actives 2% (n = 360,000); AID 686971;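 also: potency is read from the fitted curve at half-maximal effect; 0% = DMSO wells and -100% = cell-free medium wells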
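Using the IDH1-knockdown HT-1080 line run in the same batch and compound series as the NT line, viability after 48 h at 37 °C was determined by CellTiter-Glo luminescence and expressed as % activity.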
IL-1B inflam inh = inflammasome signaling inhibition, IL-1 beta readout; actives 4.7% (n = 360,000); THP-1 LPS/ATP IL-1B secretion, AlphaLISA, 16 h; stronger effect = lower value; activity change, % at 57.5 µM; AID 743279; in the data active = activity change below about -50%; inconclusive = mostly about -30% to -49%
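Secreted IL-1B measured by AlphaLISA bead assay after 16 h compound exposure of THP-1 cells; compounds (final up to 57.5 uM) added 1 h before LPS (250 ng/mL) and ATP (1.25 mM) stimulation; lower signal means less secretion.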
TDP1 cell CPT = DT40-hTDP1 cell growth loss with CPT | chicken DT40 Tdp1-/-;hTDP1 cells + 20 nM CPT, ATP luminescence, 48 h | Potency, µM (titrated, usually from 46.2 µM), without a hit: top-dose activity change, negative = growth inhibition, most hits filed as inhibitors | actives 12% (n = 420,000) | AID 686979; also: potency is read from the fitted curve at half-maximal effect; nearly all actives have a fitted effect of over 55% in size
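Cell growth measured by CellTiter-Glo luminescence after a minimum 48 h, 37 C compound exposure with 20 nM CPT in Tdp1-knockout DT40 cells stably expressing hTDP1, seeded 400/well; qHTS titration format.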
TDP1 cell noCPT = qHTS for Inhibitors of human tyrosyl-DNA phosphodiesterase 1 (TDP1): qHTS in cells in absence of CPT | DT40 Tdp1-/- hTDP1 cells, no CPT, ATP luminescence, 48 h | Potency, µM (series often up to 46.2 µM), for inactives: at the highest dose activity change, negative = growth inhibition, actives largely listed as inhibitors | actives 15% (n = 420,000) | AID 686978, 2013; also: potency is read from the fitted curve at half-maximal effect; nearly all actives have a fitted effect of over 55% in size
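Seeded 400 DT40-hTDP1 cells/well (vehicle DMSO, no 20 nM CPT); pinned compounds; ≥48 hr at 37 °C; CellTiter-Glo luminescence as viability measure.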
Active calls of the source: *; ? = inconclusive; . = no result given; ! = not confirmed by another sample. In the library only some 19% were active in any assay of this set; here they are far more common. Unless noted, calls follow the shape of the dose curve; as a rule, active = well fitted curve in the direction sought with a large enough effect; inconclusive = small, poorly fitted or top-dose-only effect, or another doubt; inactive = no such curve, though single readings can be large; an effect the other way counts as inactive or inconclusive. Unless noted, % is scaled to controls: 0 for no effect and ±100 for the full control effect.

SMILES	HT1080NT lethal	HT1080 IDH1KD tx	IL-1B inflam inh	TDP1 cell CPT	TDP1 cell noCPT
CCc1c(OC(C)=O)c2ccccc2n(C)c1=O	-4.7%	1.8%	-2.0	-21.0%	0.7%
COc1cc(C(=O)O/N=C(\N)Cc2ccc([N+](=O)[O-])cc2)cc(OC)c1OC	?	?	-2.9	3.66µM*	14.6µM*
Cc1cc(NC(=O)c2cn(C3CCCCC3)c(=O)c3c2c2ccccc2n3C)no1	-1.2%	-2.6%	-2.7	?	23.1µM*
O=C1c2ccccc2S(=O)(=O)c2cc(N3CCN(C(=O)c4ccccc4)CC3)ccc21	2.9%	1.0%	-67.2*	14.6µM*	20.6µM*
COc1ccc(C2C(=O)NN=C2C)cc1 (stereo not drawn)	-1.6%	1.2%	0.0	0.3%	?
CC(=O)N1c2ccc(C)cc2Sc2c1ccc1ccccc21	?	-25.0%	16.7	-17.0%	?
COc1ccc(OC)c(-c2nc(C(=O)NCCCN3CCOCC3)cc3c2[nH]c2ccccc23)c1	-13.4%	-22.4%	-2.4	16.4µM*	23.1µM*
Cc1ccc(C)c(OCCn2c(-c3ccc(Cl)cc3)nc3ccccc3c2=O)c1C	.	.	.	8.4%	11.1%
COc1ccc(Nc2cc3n(c(=O)n2)CCc2cc(OC)c(OC)cc2-3)c(C)c1	-15.9%	-2.7%	0.0	?	14.6µM*
CC(C)(C)C(=O)N1CCN(c2ccc([N+](=O)[O-])c(NCc3cccnc3)c2)CC1	-12.3%	-20.6%	-4.6	4.11µM*	4.11µM*
CCc1ccc(C(=O)Cn2ncc(Cl)c(Cl)c2=O)cc1	14.6µM*	?	-115.6*	3.66µM*	2.91µM*
Cc1csc(N2CCCC2=O)n1	-3.4%	7.7%	14.6	25.3%	1.2%
CN(C)C(=O)c1ccc(-c2nccc(N(C)Cc3ccco3)n2)cc1	.	.	.	-4.6%	-16.7%
CCOc1ccc(Nc2nc(Cc3nnc(SCC(=O)NCc4ccco4)n3CC)cs2)cc1	-5.4%	-5.1%	18.9	13µM*	13µM*
O=c1oc(-c2ccc([N+](=O)[O-])cc2)nc2ccccc12	14.6%	13.2%	-6.9	?	-23.9%
Cc1ccc(-c2c(C(=O)NCc3ccc(F)cc3)oc(=O)c3ccccc23)cc1	-2.1%	-2.8%	?	?	20.6µM*!
CCOC(=O)c1ccc(Nc2nnc(C(C)(C)C)c(=O)[nH]2)cc1	-23.9%	?	-91.0*	?	23.1µM*
c1ccc(CNc2nc(NCc3ccccc3)c3sccc3n2)cc1	?	?	-72.9*	23.1µM*	18.4µM*
COc1ccc(OC)c(CN2CCN(c3ccc(S(=O)(=O)N4CCCC4)cn3)CC2)c1	-4.3%	-1.6%	0.0	?	?
O=C(NCCCN1CCN(c2ccc(F)cc2)CC1)c1cc2c(Cl)nc3ccccc3c2s1	.	.	.	7.31µM*	4.61µM*
O=S(=O)(c1cccc2ccccc12)N1CCN(c2nc(-c3cccs3)nc3ccccc23)CC1	7.3%	20.0%	.	?	10µM*
C/C(=C\c1ccc2c(c1)OCO2)C(=O)c1c(C)cc(C)[nH]c1=O	0.1%	-5.5%	-23.2	-21.5%	?
O=C1C(c2c(O)[nH]c3ccccc23)=Nc2ccccc21	-14.0%	-8.2%	7.7	-6.2%	1.2%
COCCn1c(C)cc(C(=O)COC(=O)c2c(C)nn(Cc3ccccc3)c2C)c1C	-15.2%	-2.0%	-16.2	-22.9%	?
Cc1cc(S(=O)(=O)Nc2nc(CN3CCOCC3)nc3sc4c(c23)CCC4)cc(C)c1C	-7.2%	-6.0%	8.9	-10.0%	-7.0%
SMILES	HT1080NT lethal	HT1080 IDH1KD tx	IL-1B inflam inh	TDP1 cell CPT	TDP1 cell noCPT
CCOc1ccc(/C=N/OCC(=O)NCc2ccco2)cc1	3.4%	-18.8%	3.6	?	23.1µM*
CCOC(=O)c1c(NC(=O)c2ccc(OC)cc2)sc2c1CCCCC2	.	.	.	-18.0%	-27.6%
COc1ccc(C2NS(=O)(=O)N=C2N)cc1 (stereo not drawn)	-1.5%	0.7%	-0.2	?	23.1µM*
O=C(CCN1CCOCC1)c1ccc(Br)cc1	?	25.9µM*	-91.4*	3.26µM*	2.59µM*
CCOc1ccc(OCC(=O)N2CCN(S(=O)(=O)c3ccccc3)CC2)cc1	7.7%	3.4%	-25.9	-26.0%	-19.7%
O=C1C(Cl)=C(NCCCN2CCOCC2)C(=O)c2ccccc21	-18.2%	?	-95.6*	18.4µM*	13µM*
CCOc1ccc(C2C=C(c3ccc(C)cc3)Nc3nnnn32)cc1 (stereo not drawn)	?	13µM*	-18.9	9.2µM*	11.6µM*
Cc1ccc(/C=C(\C#N)C(=O)Nc2cccc(Cl)c2)o1	.	.	.	1.3µM*	-14.4%
COc1ccc(-c2nn(-c3ccccc3)cc2CN(C)CCn2ccnc2C)c(F)c1	0.0%	-4.7%	?	18.4µM*	?
Cc1cc(C(=O)COC(=O)c2ccccc2Br)c(C)n1CC1CCCO1 (stereo not drawn)	0.0%	-24.0%	-16.1	?	?
CC(=O)c1ccc(N2CCN(C(=O)C3CCN(S(=O)(=O)c4cccc5nonc45)CC3)CC2)cc1	.	.	.	?	23.1µM*
Cc1cc(C)n(-c2cc(N3CCN(S(=O)(=O)c4ccc5ccccc5c4)CC3)ccc2[N+](=O)[O-])n1	6.3%	12.5%	-9.9	?	9.2µM*
CC(NC(=O)CCc1c[nH]c2ccccc12)c1ccccc1 (stereo not drawn)	12.2%	-5.1%	23.8	-19.9%	8.9%
CCC1CC(C(=O)O)CC(=O)N1 (stereo not drawn)	20.9%	4.9%	-2.8	7.5%	-2.4%
Cc1cc(C)cc(Cn2cc(CN3CC(N4CCCCC4)CS3(=O)=O)nn2)c1 (stereo not drawn)	12.4%	1.2%	6.1	0.5%	-31.4%
CCS(=O)(=O)n1nc(-c2ccco2)nc1NCc1ccc(C(C)C)cc1	.	.	.	?	16.4µM*
Cc1cccn2c(=O)c3cc(C(=O)NC4CCCCC4)c(=N)n(Cc4ccc(F)cc4)c3nc12	-3.4%	-8.3%	92.1	8.2µM*	14.6µM*
CC1CN(C(=O)CCCN2C(=O)c3ccccc3C2=O)CC(C)O1 (stereo not drawn)	5.1%	8.9%	22.2	15.8%	2.7%
O=C1c2ccccc2C(Nc2ccccc2F)N1c1cccnc1 (stereo not drawn)	0.6%	-3.1%	4.0	-21.6%	-14.2%
COc1ccc2c(CN(C)c3ccccc3)cc(=O)oc2c1	-1.6%	-0.7%	-2.8	29.1µM*	?
